# Experimental data reported in publication PMC11006913.
# Changes are numbered by the printed parent chain.
# How the values were obtained:
# Assay in all cases: PBM; 200 nM protein, PBS
# Details in all cases: dsDNA, one strand shown
# NKX2-6 = biological target: T1, NKX2-6 (Homo sapiens, UniProt A6NCS4 118-204, R150C)
# T1 sequence: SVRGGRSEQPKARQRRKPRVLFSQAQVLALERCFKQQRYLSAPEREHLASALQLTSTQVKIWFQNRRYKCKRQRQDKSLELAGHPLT
# SIX6 [1] = biological target: T2, SIX6 (Homo sapiens, UniProt O95475 114-200, L167I)
# T2 sequence: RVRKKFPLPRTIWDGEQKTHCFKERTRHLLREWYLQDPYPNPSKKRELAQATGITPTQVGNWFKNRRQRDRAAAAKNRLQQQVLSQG
# SIX6 [2] = biological target: T3, SIX6 (Homo sapiens, UniProt O95475 114-200, L143V)
# T3 sequence: T2 sequence with L30V, I54L
# SIX6 [3] = biological target: T4, SIX6 (Homo sapiens, UniProt O95475 114-200, H141N)
# T4 sequence: T2 sequence with H28N, I54L
# SIX6 [4] = biological target: T5, SIX6 (Homo sapiens, UniProt O95475 114-200, L167M)
# T5 sequence: T2 sequence with I54M
# SIX6 [5] = biological target: T6, SIX6 (Homo sapiens, UniProt O95475 114-200, L143M)
# T6 sequence: T2 sequence with L30M, I54L
# SIX6 [6] = biological target: T7, SIX6 (Homo sapiens, UniProt O95475 114-200, L143I)
# T7 sequence: T2 sequence with L30I, I54L
# SIX6 [7] = biological target: T8, SIX6 (Homo sapiens, UniProt O95475 114-200, T165G)
# T8 sequence: T2 sequence with T52G, I54L
# SIX6 [8] = biological target: T9, SIX6 (Homo sapiens, UniProt O95475 114-200, T139Q)
# T9 sequence: T2 sequence with T26Q, I54L
# SIX6 [9] = biological target: T10, SIX6 (Homo sapiens, UniProt O95475 114-200, T165A)
# T10 sequence: T2 sequence with T52A, I54L
# SIX6 [10] = biological target: T11, SIX6 (Homo sapiens, UniProt O95475 114-200, L167V)
# T11 sequence: T2 sequence with I54V
# SIX6 [11] = biological target: T12, SIX6 (Homo sapiens, UniProt O95475 114-200)
# T12 sequence: T2 sequence with I54L
# HOXD13 [12] = biological target: HOXD13 (Homo sapiens, UniProt P35453 263-343, T313R)
# HOXD13 (Homo sapiens, UniProt P35453 263-343, T313R), sequence (P35453 263-343 T313R): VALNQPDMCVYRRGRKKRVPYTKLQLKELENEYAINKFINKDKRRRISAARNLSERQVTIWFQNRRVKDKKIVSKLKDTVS
# PITX2 = PITX2 (Homo sapiens, UniProt Q99697 72-157)
# HOXD13 [13] = biological target: HOXD13 (Homo sapiens, UniProt P35453 263-343)
# HOXD13 (Homo sapiens, UniProt P35453 263-343), sequence (P35453 263-343): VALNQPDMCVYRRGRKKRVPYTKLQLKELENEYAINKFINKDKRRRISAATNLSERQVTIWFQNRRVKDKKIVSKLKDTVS
# HOXD13 [14] = biological target: HOXD13 (Homo sapiens, UniProt P35453 263-343, T313A)
# HOXD13 (Homo sapiens, UniProt P35453 263-343, T313A), sequence (P35453 263-343 T313A): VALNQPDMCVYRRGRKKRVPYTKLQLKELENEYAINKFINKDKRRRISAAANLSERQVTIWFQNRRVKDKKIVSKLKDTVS
# NKX3-2 [15] = biological target: NKX3-2 (Homo sapiens, UniProt P78367 192-278, P234S)
# NKX3-2 (Homo sapiens, UniProt P78367 192-278, P234S), sequence (P78367 192-278 P234S): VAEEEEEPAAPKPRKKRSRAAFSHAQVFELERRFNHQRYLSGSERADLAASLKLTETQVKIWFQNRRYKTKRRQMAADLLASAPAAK
# NKX3-2 [16] = biological target: NKX3-2 (Homo sapiens, UniProt P78367 192-278)
# NKX3-2 (Homo sapiens, UniProt P78367 192-278), sequence (P78367 192-278): as the sequence (P78367 192-278 P234S) above, with S43P counted along it
# HESX1 [17] = biological target: HESX1 (Homo sapiens, UniProt Q9UBX0 95-180, R165K)
# HESX1 (Homo sapiens, UniProt Q9UBX0 95-180, R165K), sequence (Q9UBX0 95-180 R165K): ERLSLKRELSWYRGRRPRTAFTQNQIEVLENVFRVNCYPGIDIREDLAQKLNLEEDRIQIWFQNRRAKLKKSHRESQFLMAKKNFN
# HESX1 [18] = biological target: HESX1 (Homo sapiens, UniProt Q9UBX0 95-180, R109Q)
# HESX1 (Homo sapiens, UniProt Q9UBX0 95-180, R109Q), sequence (Q9UBX0 95-180 R109Q): as the sequence (Q9UBX0 95-180 R165K) above, with R15Q, K71R counted along it
sequence,measurement,setting,value
CACAAGTG,binding signal,NKX2-6,"11.6 upbm affinity estimate (log intensity, higher = more binding, comparable within an allelic series)"
CGGCGCCG,binding signal,SIX6 [1],"8.88 upbm affinity estimate (log intensity, higher = more binding, comparable within an allelic series)"
same,binding signal,SIX6 [2],"8.75 upbm affinity estimate (log intensity, higher = more binding, comparable within an allelic series)"
same,binding signal,SIX6 [3],"8.89 upbm affinity estimate (log intensity, higher = more binding, comparable within an allelic series)"
same,binding signal,SIX6 [4],"8.86 upbm affinity estimate (log intensity, higher = more binding, comparable within an allelic series)"
same,binding signal,SIX6 [5],"8.74 upbm affinity estimate (log intensity, higher = more binding, comparable within an allelic series)"
same,binding signal,SIX6 [6],"8.87 upbm affinity estimate (log intensity, higher = more binding, comparable within an allelic series)"
same,binding signal,SIX6 [7],"8.96 upbm affinity estimate (log intensity, higher = more binding, comparable within an allelic series)"
same,binding signal,SIX6 [8],"8.91 upbm affinity estimate (log intensity, higher = more binding, comparable within an allelic series)"
same,binding signal,SIX6 [9],"8.83 upbm affinity estimate (log intensity, higher = more binding, comparable within an allelic series)"
same,binding signal,SIX6 [10],"8.85 upbm affinity estimate (log intensity, higher = more binding, comparable within an allelic series)"
same,binding signal,SIX6 [11],"8.9 upbm affinity estimate (log intensity, higher = more binding, comparable within an allelic series)"
CGGTGGAG,binding signal,HOXD13 [12],"9.59 upbm affinity estimate (log intensity, higher = more binding, comparable within an allelic series)"
same,binding signal,PITX2,"8.06 upbm affinity estimate (log intensity, higher = more binding, comparable within an allelic series)"
same,binding signal,HOXD13 [13],"9.6 upbm affinity estimate (log intensity, higher = more binding, comparable within an allelic series)"
same,binding signal,HOXD13 [14],"9.64 upbm affinity estimate (log intensity, higher = more binding, comparable within an allelic series)"
CAGGTCGC,binding signal,HOXD13 [12],"9.62 upbm affinity estimate (log intensity, higher = more binding, comparable within an allelic series)"
same,binding signal,HOXD13 [13],"9.82 upbm affinity estimate (log intensity, higher = more binding, comparable within an allelic series)"
same,binding signal,HOXD13 [14],"9.97 upbm affinity estimate (log intensity, higher = more binding, comparable within an allelic series)"
CCCGAGGC,binding signal,PITX2,"8.01 upbm affinity estimate (log intensity, higher = more binding, comparable within an allelic series)"
same,binding signal,NKX3-2 [15],"10.3 upbm affinity estimate (log intensity, higher = more binding, comparable within an allelic series)"
same,binding signal,NKX3-2 [16],"10.4 upbm affinity estimate (log intensity, higher = more binding, comparable within an allelic series)"
ACGGTCCA,binding signal,NKX3-2 [15],"10.5 upbm affinity estimate (log intensity, higher = more binding, comparable within an allelic series)"
same,binding signal,NKX3-2 [16],"10.5 upbm affinity estimate (log intensity, higher = more binding, comparable within an allelic series)"
AATTAATA,binding signal,HESX1 [17],"12.2 upbm affinity estimate (log intensity, higher = more binding, comparable within an allelic series)"
same,binding signal,HOXD13 [12],"10.9 upbm affinity estimate (log intensity, higher = more binding, comparable within an allelic series)"
same,binding signal,HOXD13 [13],"11.7 upbm affinity estimate (log intensity, higher = more binding, comparable within an allelic series)"
same,binding signal,HESX1 [18],"9.32 upbm affinity estimate (log intensity, higher = more binding, comparable within an allelic series)"
same,binding signal,HOXD13 [14],"11.7 upbm affinity estimate (log intensity, higher = more binding, comparable within an allelic series)"
ATAATTAA,binding signal,HESX1 [17],"13.5 upbm affinity estimate (log intensity, higher = more binding, comparable within an allelic series)"
same,binding signal,HESX1 [18],"9.82 upbm affinity estimate (log intensity, higher = more binding, comparable within an allelic series)"
AATTAATG,binding signal,HESX1 [17],"12.1 upbm affinity estimate (log intensity, higher = more binding, comparable within an allelic series)"
same,binding signal,HESX1 [18],"9.35 upbm affinity estimate (log intensity, higher = more binding, comparable within an allelic series)"
TAATTATA,binding signal,HESX1 [17],"12.8 upbm affinity estimate (log intensity, higher = more binding, comparable within an allelic series)"
same,binding signal,HOXD13 [12],"10.7 upbm affinity estimate (log intensity, higher = more binding, comparable within an allelic series)"
same,binding signal,HESX1 [18],"9.16 upbm affinity estimate (log intensity, higher = more binding, comparable within an allelic series)"
GGTAATTA,binding signal,HESX1 [17],"13.1 upbm affinity estimate (log intensity, higher = more binding, comparable within an allelic series)"
same,binding signal,HESX1 [18],"9.54 upbm affinity estimate (log intensity, higher = more binding, comparable within an allelic series)"
same,binding signal,NKX3-2 [15],"11.7 upbm affinity estimate (log intensity, higher = more binding, comparable within an allelic series)"
same,binding signal,NKX3-2 [16],"11.7 upbm affinity estimate (log intensity, higher = more binding, comparable within an allelic series)"
GCTAATTA,binding signal,HESX1 [17],"13.8 upbm affinity estimate (log intensity, higher = more binding, comparable within an allelic series)"
same,binding signal,HESX1 [18],"10.5 upbm affinity estimate (log intensity, higher = more binding, comparable within an allelic series)"
same,binding signal,NKX3-2 [15],"11.7 upbm affinity estimate (log intensity, higher = more binding, comparable within an allelic series)"
same,binding signal,NKX3-2 [16],"11.7 upbm affinity estimate (log intensity, higher = more binding, comparable within an allelic series)"
CGTAATTA,binding signal,HESX1 [17],"12.6 upbm affinity estimate (log intensity, higher = more binding, comparable within an allelic series)"
same,binding signal,HESX1 [18],"9.06 upbm affinity estimate (log intensity, higher = more binding, comparable within an allelic series)"
ATAATTAC,binding signal,HESX1 [17],"12.6 upbm affinity estimate (log intensity, higher = more binding, comparable within an allelic series)"
same,binding signal,HESX1 [18],"9.02 upbm affinity estimate (log intensity, higher = more binding, comparable within an allelic series)"
AGTAATTA,binding signal,HESX1 [17],"13 upbm affinity estimate (log intensity, higher = more binding, comparable within an allelic series)"
same,binding signal,HESX1 [18],"9.52 upbm affinity estimate (log intensity, higher = more binding, comparable within an allelic series)"
TTAATTAA,binding signal,HESX1 [17],"13.7 upbm affinity estimate (log intensity, higher = more binding, comparable within an allelic series)"
same,binding signal,HESX1 [18],"11.2 upbm affinity estimate (log intensity, higher = more binding, comparable within an allelic series)"
GTTAATTA,binding signal,HESX1 [17],"13.7 upbm affinity estimate (log intensity, higher = more binding, comparable within an allelic series)"
same,binding signal,HOXD13 [12],"10.7 upbm affinity estimate (log intensity, higher = more binding, comparable within an allelic series)"
same,binding signal,HESX1 [18],"10.5 upbm affinity estimate (log intensity, higher = more binding, comparable within an allelic series)"
same,binding signal,HOXD13 [14],"11.6 upbm affinity estimate (log intensity, higher = more binding, comparable within an allelic series)"
CTTAATTA,binding signal,HESX1 [17],"13.6 upbm affinity estimate (log intensity, higher = more binding, comparable within an allelic series)"
same,binding signal,HESX1 [18],"10.5 upbm affinity estimate (log intensity, higher = more binding, comparable within an allelic series)"
GTAATTAA,binding signal,HESX1 [17],"13.2 upbm affinity estimate (log intensity, higher = more binding, comparable within an allelic series)"
same,binding signal,HESX1 [18],"9.89 upbm affinity estimate (log intensity, higher = more binding, comparable within an allelic series)"
GTAATTAC,binding signal,HESX1 [17],"12.5 upbm affinity estimate (log intensity, higher = more binding, comparable within an allelic series)"
same,binding signal,HESX1 [18],"9.11 upbm affinity estimate (log intensity, higher = more binding, comparable within an allelic series)"
GATAATTA,binding signal,HESX1 [17],"13.6 upbm affinity estimate (log intensity, higher = more binding, comparable within an allelic series)"
same,binding signal,HESX1 [18],"9.64 upbm affinity estimate (log intensity, higher = more binding, comparable within an allelic series)"
TAATTAAA,binding signal,HESX1 [17],"13.1 upbm affinity estimate (log intensity, higher = more binding, comparable within an allelic series)"
same,binding signal,HOXD13 [12],"10.8 upbm affinity estimate (log intensity, higher = more binding, comparable within an allelic series)"
same,binding signal,HOXD13 [13],"11.8 upbm affinity estimate (log intensity, higher = more binding, comparable within an allelic series)"
same,binding signal,HESX1 [18],"10 upbm affinity estimate (log intensity, higher = more binding, comparable within an allelic series)"
same,binding signal,HOXD13 [14],"11.7 upbm affinity estimate (log intensity, higher = more binding, comparable within an allelic series)"
CTAATTAA,binding signal,HESX1 [17],"13.8 upbm affinity estimate (log intensity, higher = more binding, comparable within an allelic series)"
same,binding signal,HOXD13 [12],"10.8 upbm affinity estimate (log intensity, higher = more binding, comparable within an allelic series)"
same,binding signal,HOXD13 [13],"11.8 upbm affinity estimate (log intensity, higher = more binding, comparable within an allelic series)"
same,binding signal,HESX1 [18],"11.2 upbm affinity estimate (log intensity, higher = more binding, comparable within an allelic series)"
same,binding signal,HOXD13 [14],"11.6 upbm affinity estimate (log intensity, higher = more binding, comparable within an allelic series)"
